Compounds with a hit are over-represented: about 1.6% of the library has one in this group of screens.
KCNQ2 block – KCNQ2 (rat) channel inhibition. AID 2156. actives 1.1% (n = 310,000). B-score at 10 µM. O88943. CHO-K1 KCNQ2, FluxOR thallium flux, 20 min; stronger effect = lower value;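 active = fluorescence ratio B-score at most minus 3 library SDs, with starting brightness B-score within 2 library SDs, cut at about -5.5 in these data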
Target sequence (O88943 whole entry, looked up): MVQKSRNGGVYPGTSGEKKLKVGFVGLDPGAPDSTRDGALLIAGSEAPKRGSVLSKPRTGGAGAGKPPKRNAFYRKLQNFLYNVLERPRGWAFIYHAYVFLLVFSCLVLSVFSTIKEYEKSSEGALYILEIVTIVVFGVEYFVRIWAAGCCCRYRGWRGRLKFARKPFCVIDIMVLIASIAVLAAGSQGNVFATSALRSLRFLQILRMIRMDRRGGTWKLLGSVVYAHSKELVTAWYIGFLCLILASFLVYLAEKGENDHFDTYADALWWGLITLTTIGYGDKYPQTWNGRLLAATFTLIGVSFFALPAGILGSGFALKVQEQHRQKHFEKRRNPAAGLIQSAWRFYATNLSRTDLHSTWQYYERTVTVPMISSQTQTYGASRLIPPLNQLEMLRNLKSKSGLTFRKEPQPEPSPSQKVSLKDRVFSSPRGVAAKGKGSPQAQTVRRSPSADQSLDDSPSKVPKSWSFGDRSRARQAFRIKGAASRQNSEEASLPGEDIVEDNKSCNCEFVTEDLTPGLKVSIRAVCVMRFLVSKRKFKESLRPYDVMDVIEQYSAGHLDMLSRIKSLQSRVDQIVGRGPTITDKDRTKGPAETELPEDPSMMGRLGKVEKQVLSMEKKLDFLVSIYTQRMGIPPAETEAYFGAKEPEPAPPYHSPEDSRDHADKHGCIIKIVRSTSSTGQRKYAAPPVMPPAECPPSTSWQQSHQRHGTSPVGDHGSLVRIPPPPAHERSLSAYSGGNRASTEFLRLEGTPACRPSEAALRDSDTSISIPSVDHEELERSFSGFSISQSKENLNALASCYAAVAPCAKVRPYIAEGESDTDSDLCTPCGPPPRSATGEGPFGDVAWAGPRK
KCNQ2 enhance – KCNQ2 (rat) channel potentiation. O88943. CHO-K1 KCNQ2, FluxOR thallium flux fluorescence; stronger effect = higher value. actives 0.54% (n = 310,000). B-score at 10 µM;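 active = fluorescence ratio B-score at least 3 SD of library B-scores, with initial fluorescence B-score within 3 of them, cut at about 5.3 in these data; same plate scores as AID 2156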;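 note: B-score of peak minus minimum over baseline fluorescence ratio after K+ and Tl+ stimulus; positive B-score means potentiation of KCNQ2 with more thallium influx and brighter signal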
KCNQ2 inh conf – rat KCNQ2 channel inhibition, confirmatory screen; shares compounds with KCNQ2 block; KCNQ2-expressing cells, thallium flux; stronger effect = lower value; activity change, negative = inhibition, % at 10 µM; actives 57% (n = 1,000); AID 493025;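 note: 0% = vehicle wells and values are ratio percent relative to vehicle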
KCNQ1 spec – KCNQ2 inhibitor that also affects human KCNQ1 channel; actives 15% (n = 1,000); AID 493026; shares compounds with KCNQ2 block; KCNQ1-expressing cells, FluxOR thallium flux fluorescence; stronger effect = lower value; activity change, negative = inhibition, % at 10 µM;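 active = activity change at least 3 SD of negative controls below their mean in both duplicate wells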;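 note: CHO cells stably transfected with KCNQ1 and depolarized by potassium stimulus; peak minus minimum fluorescence over baseline after thallium addition; 0% = vehicle negative control and -100% = blank without thallium stimulus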
CHO parental ctr – counter-screen for KCNQ2 inhibitors: effect in parental CHO cells; AID 493029; actives 14% (n = 1,000); thallium flux counter-screen; stronger effect = lower value; shares compounds with KCNQ2 block; activity change, % at 10 µM;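 note: 0% = vehicle negative controls with stimulus buffer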
KCNQ2 patch conf – blocks rat KCNQ2 current in automated patch clamp; actives 49% (n = 550); calls only at 10 µM; KCNQ2-expressing cells; AID 588531; shares compounds with KCNQ2 block
* hit, by the source's call; i = inactive; · = no result given; + = active, no number. Unless noted, the rule behind the calls is not given here.

SMILES | KCNQ2 block | KCNQ2 enhance | KCNQ2 inh conf | KCNQ1 spec | CHO parental ctr | others
O=C(Nc1cccc(C(F)(F)F)c1)c1cccnc1 | i | 1.83 | · | · | ·
CCC1Oc2ccc(C)cc2N(CC(=O)NCC2CCCO2)C1=O (stereo not given) | i | 0.17 | · | · | ·
O=C(CSc1nnc(-c2ccc(O)cc2)n1Cc1ccco1)c1cccs1 | i | 0.02 | · | · | ·
Cc1cc(C)n(-c2ccc(C(=O)NCc3ccc4c(c3)OCO4)cc2)n1 | i | 0.49 | · | · | ·
O=C(NCc1nnc2c(C(F)(F)F)cc(Cl)cn12)c1ccco1 | i | · | · | · | ·
COc1cc(NC(=O)CN2CCN(c3ccccn3)CC2)cc(OC)c1OC | i | · | · | · | ·
COc1cc(NS(=O)(=O)c2ccc(NC(=S)Nc3ccccc3)cc2)nc(OC)n1 | i | · | · | · | ·
COc1ccc2oc(C(=O)N3CCN(C(c4ccccc4)c4ccccc4)CC3)c(C)c2c1 | -10.5* | -10.5 | i | i | i
Cc1ccnc(NCc2cccc3ccccc23)c1 | -6.92* | -6.92 | -40.0%* | -29.0%* | -28.5%*
CSc1ccc(S(=O)(=O)NC2CC2)cc1 | i | · | · | · | ·
CCOC(=O)c1cncc(O)c1 | i | · | · | · | ·
COc1cc(OC)c(C2=NOC(C(=O)N3CCCc4ccccc43)C2)cc1Cl (stereo not given) | i | 0.18 | · | · | ·
COc1ccc(C(=O)CCC(=O)NC2=NCCS2)cc1 | i | 0.43 | · | · | ·
Cc1cc(NC(=O)C2CC(=O)N(c3ccccc3Cl)C2)no1 (stereo not given) | i | 1.12 | · | · | ·
CCc1nc2ccccc2c(C(=O)Nc2cc(C)ccc2C)c1C | -7.46* | -7.46 | i | i | i
Cc1cc(=O)[nH]c(SCC(=O)N2CCCCC2)n1 | i | · | · | · | ·
COC(=O)c1c(-c2c(Cl)cccc2Cl)noc1NC(=O)NN1CCOCC1 | i | · | · | · | ·
CC(=O)N[C@@H](C)c1nc2ccccc2n1CCCN1CCN(c2nc(-c3ccc(C)cc3)cs2)CC1 | i | · | · | · | ·
COc1ccc(C(=O)C2CCCN(S(=O)(=O)c3ccccc3F)C2)c(C)c1 (stereo not given) | i | 0.02 | · | · | ·
CN1CCN(c2cc(N3CCc4ccccc4C3)c(F)cc2[N+](=O)[O-])CC1 | -6.85* | -6.85 | i | i | i
Cc1ccc(NS(=O)(=O)c2cccc(C(=O)NCC(c3ccc(F)cc3)N3CCOCC3)c2)cc1 (stereo not given) | i | · | · | · | ·
O=C(N/N=C/c1cc(Br)c(O)c(Br)c1)c1cc2c(ccc3ccccc32)o1 | -10.7* | -10.7 | -53.0%* | -49.5%* | -54.5%* | KCNQ2 patch conf=i
COc1ccc2c(c1)c(C(C)=O)c(C)n2-c1ccccc1OC | i | · | · | · | ·
CCOc1cc(-c2nc3ccccn3c2NCC2CCCO2)ccc1O (stereo not given) | -9.55* | -9.55 | i | i | i
CC(=O)Nc1cccc(C(=O)OC(C)C(=O)N2CCc3ccccc32)c1 (stereo not given) | i | 1.34 | · | · | ·
SMILES | KCNQ2 block | KCNQ2 enhance | KCNQ2 inh conf | KCNQ1 spec | CHO parental ctr | others
O=C1CC(c2ccco2)Cc2nc(N3CCc4ccccc4C3)ncc21 (stereo not given) | -10.3* | -10.3 | -27.0%* | i | i | KCNQ2 patch conf=i
O=C(NCc1ccccn1)C(=O)Nc1nc(C23CC4CC(CC(C4)C2)C3)cs1 | i | 0.05 | · | · | ·
Cc1cc(C)n(CC(=O)NC2CCCN(Cc3ccc(Cl)cc3)C2)n1 (stereo not given) | i | 0.48 | · | · | ·
CC1(C)NC(=O)N(CC(=O)N2CCCC(C(F)(F)F)C2)C1=O (stereo not given) | i | 1.35 | · | · | ·
COc1ccccc1C(c1nnnn1Cc1ccccc1)N1CCN(c2nc3ccccc3s2)CC1 (stereo not given) | -8.82* | -8.82 | -31.0%* | i | i | KCNQ2 patch conf=+
COc1ccc(-n2c(=O)c3c4c(sc3n(CC(=O)NCC3CCCO3)c2=O)CCCC4)c(OC)c1 (stereo not given) | i | · | · | · | ·
Cc1ccccc1C(=O)Nc1sc(C)c(C)c1C(=O)c1ccccc1 | -9.56* | -9.56 | -33.0%* | -32.0%* | -27.0%* | KCNQ2 patch conf=i
CC1CN(S(=O)(=O)c2ccc(C(=O)N(CCCN(C)C)c3nc4c(Cl)cccc4s3)cc2)CC(C)O1 (stereo not given) | i | · | · | · | ·
Cn1c(C(=O)N2CCc3ccccc3C2)cc2oc3ccccc3c21 | -10.7* | -10.7 | -16.5%* | i | i | KCNQ2 patch conf=+
COc1ccc(-c2cn3c(C)c(C(=O)NCc4ccc5c(c4)OCO5)sc3n2)cc1 | i | · | · | · | ·
Cc1ccc(-c2cc(-c3n[nH]c(=S)n3C)c3ccccc3n2)cc1 | i | 0.27 | · | · | ·
CS(=O)(=O)N(Cc1ccco1)CC(O)Cn1c2ccccc2c2ccccc21 (stereo not given) | -8.17* | -8.17 | -26.5%* | i | i | KCNQ2 patch conf=+
CCn1c(C(=O)N2CCc3ccccc3C2)cc2oc3ccccc3c21 | -6.82* | -6.82 | -44.5%* | -52.0%* | -43.5%*

High-throughput results (PubChem)
